An excerpt weighted towards active compounds, which were near 7.4% of everything screened.
FLuc counter = counter-screen for miR-21 project: firefly luciferase inhibitors or activators; purified FLuc, Km substrates, luminescence inhibition; Potency, µM (series often up to 57.5 µM), for inactives: at the highest dose activity change, negative = inhibition, hits mostly inhibitors; 360,000 tested, 6.9% active; AID 588342;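 note: plate controls were vehicle for no effect and reference inhibitor for full effect; nearly all actives have a fitted effect of over 55% in size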
Target sequence (P08659 whole entry, looked up): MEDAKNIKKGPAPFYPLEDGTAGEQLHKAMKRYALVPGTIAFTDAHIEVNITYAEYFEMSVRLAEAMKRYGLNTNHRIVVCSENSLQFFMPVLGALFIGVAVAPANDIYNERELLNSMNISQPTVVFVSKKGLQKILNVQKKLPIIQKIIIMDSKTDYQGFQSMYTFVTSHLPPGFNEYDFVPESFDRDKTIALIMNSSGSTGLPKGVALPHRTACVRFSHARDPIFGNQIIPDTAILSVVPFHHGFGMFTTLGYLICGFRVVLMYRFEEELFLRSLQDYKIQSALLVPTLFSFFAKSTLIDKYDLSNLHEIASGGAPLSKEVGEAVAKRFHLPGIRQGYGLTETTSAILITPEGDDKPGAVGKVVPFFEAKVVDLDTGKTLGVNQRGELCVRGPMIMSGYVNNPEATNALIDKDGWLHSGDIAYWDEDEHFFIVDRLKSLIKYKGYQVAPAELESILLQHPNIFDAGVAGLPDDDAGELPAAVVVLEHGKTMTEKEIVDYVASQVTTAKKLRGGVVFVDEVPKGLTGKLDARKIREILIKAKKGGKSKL
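Biochemical qHTS of compounds, final roughly 60 µM downward over six points, against 10 nM purified firefly luciferase using Km concentrations of substrates (10 uM D-luciferin, 10 uM ATP) in Tris acetate pH 7.5 buffer; luminescence output.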
ELG1 genotox = genotoxicity induction in ELG1-luciferase HEK293T cells; HEK293T ELG1-luciferase reporter, luminescence, 16 h; 330,000 tested, 1.3% active; Potency, µM (top dose mostly 46 µM), without a hit: at the top dose activity change, positive = activation, actives largely listed as activators; note: % of control where 0% means no effect; nearly all actives have a fitted effect of over 60% in size
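Reporter readout depends on ELG1 protein level, which increases with genetic stress. After 16 hr compound exposure at 37 °C, luciferase activity was quantified using ONE-Glo.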
SMN2 splice enh = increases expression of the SMN2 splice variant; Potency, µM (series often up to 46.1 µM), inactives show at the top dose activity change, positive = activation, usual class: activators; 210,000 tested, 2.8% active; HEK293 SMN2-luciferase splicing reporter, luminescence, 30-36 h; AID 1458; note: % of control where 0% means no effect; nearly all actives have a fitted effect of over 55% in size
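HEK293 cells carry an SMN2 […]–luciferase reporter in which exon 7 inclusion puts luciferase in frame. Cells were plated 10-12 h before compound addition, then incubated 30-36 h at 37C. ONE-Glo luminescence was read; sodium butyrate at 4.5 mM final served as control.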
NPC1 promoter act = NPC1 promoter activation; Potency, µM (doses to about 9.22 µM), inactives show at the highest dose activation, hits mostly activators; 320,000 tested, 2.4% active; Huh7 NPC1 promoter luciferase reporter, 24 h; AID 485313; note: % of control where 0% means no effect; nearly all actives have a fitted effect of over 60% in size
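Stably transfected Huh7 (NPC1 promoter→luciferase), 1500 cells/well in Opti-MEM + 10% FBS, 2 h settle, then compound 24 h at 37 °C. Luminescence after 10 min with Amplite reagent.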
Rab9 prom act = activators of Rab9 promoter; Huh7 Rab9 promoter-luciferase reporter, luminescence, 24 h; Potency, µM (series often up to 9.22 µM), without a hit: at the top dose activation, negative = inhibition, most hits filed as activators; 320,000 tested, 2.8% active; note: % of control where 0% means no effect; nearly all actives have a fitted effect of over 60% in size
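Steps: seed 1500 Huh7 Rab9-luc cells per well, rest 2 h at 37 °C; add compound in DMSO; incubate 24 h; add luciferase reagent, 10 min ambient; read luminescence.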
Active calls of the source: *; ? = inconclusive; · = no result shown; [ ] = another dose, or the depositor's remark. Calls come from the whole dose curve; as a rule, active = well fitted curve in the direction sought with a large enough effect; inconclusive = small, poorly fitted or top-dose-only effect, or another doubt; inactive = no such curve, though single readings can be large; an effect the other way counts as inactive or inconclusive. Potency is the fitted concentration of half-maximal effect.

SMILES	FLuc counter	ELG1 genotox	SMN2 splice enh	NPC1 promoter act	Rab9 prom act
COc1cccc2sc3ccc(C#Cc4ccc(N)cc4)cc3c(=O)c12	4.78µM*	?	·	3.55µM*	2.51µM*
Oc1ccc(/C=C/c2ccnc3ccccc23)cc1	23.9µM*	10.8%	20.5%	10.4%	17.0%
O=C(Nc1ccc2c(c1)OCO2)c1ccc(N2CCCC2)c([N+](=O)[O-])c1	19µM*	3.1%	24.4%	13.7%	-1.3%
CCOC(=O)c1sc(N/N=C/c2cccc(C)c2)nc1C	8.49µM*	11.0%	20.4%	?	?
O=C(O)c1ccc(S(=O)(=O)N=Nc2c(O)[nH]c3ccccc23)cc1	·	·	-18.1%[9.22 µM]	·	·
Cc1cc(-c2cc(N)n(-c3ccccc3)n2)c(C)n1C1CCCC1	6.01µM*	?	0.6%	3.55µM*	1.58µM*
C[C@H]1Cc2c(-c3ccccc3)nc3c(c2CO1)CN(C(=O)c1ccco1)CC3	·	·	3.0%[9.22 µM]	·	·
NC(N)=NCCCC(=O)O	·	·	-8.0%[9.22 µM]	·	·
Cn1c(SCC(=O)Nc2ccc(N3CCOCC3)cc2)nnc1-c1ccccc1	16.9µM*	7.6%	41.0%	1.6%	4.2%
COc1[nH]c(/N=C/c2ccccc2)c(C#N)c1C#N	?	0.1%	-11.3%	1.8%	1.7%
CCCCNC(=O)c1cc(-c2ccc(OC)cc2)nc2n[nH]c(-c3cccc([N+](=O)[O-])c3)c12	0.3%	·	·	·	·
CNC(=S)N/N=C(\C)c1ccc2c(c1)OCO2	-0.5%	6.1%	7.1%	1.4%	-0.4%
COc1cc(NC(=O)c2ccc3snnc3c2)cc(OC)c1	?	13.3%	·	?	11.1%
COC(=O)N[C@@H](CCc1ccccc1)/C(C(=O)OC)=C(\C)NCc1ccccc1	·	·	11.7%	·	·
Cc1cc(=O)n2[nH]c(N)c(N=Nc3ccccc3)c2n1	?	-6.0%	18.5%	-1.8%	2.2%
Cc1ccc2nc(-c3cccc(S(=O)(=O)N4CC(C)OC(C)C4)c3)cn2c1 (stereo not given)	13.5µM*	?	·	0.8%	-2.0%
O=[N+]([O-])c1cc(/C=N/Nc2nc3ccccc3[nH]2)c(O)cc1O	23.9µM*	?	-65.2%	-30.6%	-27.9%
CS(=O)(=O)C1=NSC2=NC(=O)/C(=C\c3cccn3-c3ccccc3Cl)C(=N)N21	26.9µM*	1.6%	-2.3%	-0.1%	16.2%
Cc1ccccc1Cn1c(=O)n(CCCCC(=O)NCCc2ccccc2)c(=O)c2ccccc21	4.7%	·	-7.2%	·	·
COc1ccc2c(c1)CCc1c(C(=O)Nc3ccc(OC)c(OC)c3)noc1-2	2.39µM*	1.6%	-13.8%	10.8%	16.1%
CCCCN(C(=O)CSc1nnc(Nc2ccc(C)c(C)c2)s1)c1c(N)n(Cc2ccccc2)c(=O)[nH]c1=O	1.07µM*	5.5%	22.4µM*	15.0%	3.0%
COc1ccc(NC(=O)Nc2ccc(F)c(Cl)c2)cc1	?	3.6%	14.1µM*	3.55µM*	2.82µM*
COc1cccc(NC(=O)Cn2cc(C(=O)C3CCCCC3)c3ccccc32)c1	4.8%	·	-9.9%	·	·
Cc1cc(NC(=O)c2ccc(NC(=O)C(C)C)cc2)no1	?	?	5.8%	14.2%	?
CSc1nnc(NC(=O)c2ccc3c(c2)OCO3)s1	0.477µM*	0.259µM*	·	0.224µM*	0.112µM*
SMILES	FLuc counter	ELG1 genotox	SMN2 splice enh	NPC1 promoter act	Rab9 prom act
CCc1ccccc1NC(=O)Cn1c(=O)n(CCCS(=O)(=O)C2CCCCC2)c(=O)c2ccccc21	-3.6%	·	7.7%	·	·
O=C(O)CCCn1cc(NC(=O)c2sc3ccccc3c2Cl)cn1	26.9µM*	3.3%	·	-2.2%	-3.9%
c1ccc(-n2ncc3c(N4CCC5(CC4)OCCO5)ncnc32)cc1	13.5µM*	4.11µM*	12.6µM*	2.51µM*	?
CC(C)c1ccc(OCc2cc(=O)n3c4c(sc3n2)CCCC4)cc1	-13.6%	·	0.6%	·	·
Cc1nc(Nc2ccccc2)sc1C(=O)c1ccccc1	21.3µM*	12.6%	·	?	3.55µM*
OCc1nc2ccccc2n1CCCOc1ccccc1	10.7µM*	?	11.2µM*	?	?
